# Over roughly 1,100 compounds, “Renilla luciferase signal (cell health) relative to plate median” has its median near 0.97; the highest 2% begin near 1.6. Many of the other results were omitted from the sample, so the highest values are more common in it than they were.
# System: HEK293T (UBE3A T485A transfected, BAR Wnt reporter)
# Assay: Renilla luciferase signal (cell health) relative to plate median (fold (linear ratio)); higher = higher Renilla signal
# Conditions: 24 h
# Summary of the method: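 Each value averages four biological replicates in HEK293T cells grown at 4500 cells/well in DMEM with 10% FBS at 37°C and 5% CO2. The cells were transfected with a BAR firefly luciferase Wnt reporter, TK-Renilla and an expression plasmid, then four hours later robotically treated with the chemicals at 0.01–100 uM for 24 h. Dual-Glo luciferase signals were median-centred per plate, with the firefly/Renilla ratio reported as Wnt activity and raw Renilla as cell health.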
smiles,measurement,setting,value
Cc1ncc(CO)c(CO)c1O [Pyridoxine],Renilla luciferase signal,concentration: 0.1 uM,0.951
same,Renilla luciferase signal,concentration: 1 uM,0.873
same,Renilla luciferase signal,concentration: 10 uM,1
same,Renilla luciferase signal,concentration: 100 uM,1.14
CC(=O)Nc1ccc(O)cc1 [Acetaminophen],Renilla luciferase signal,concentration: 0.1 uM,0.68
same,Renilla luciferase signal,concentration: 1 uM,0.735
same,Renilla luciferase signal,concentration: 10 uM,0.812
same,Renilla luciferase signal,concentration: 100 uM,1.3
CCCCCCCCCCCCCCO [1-Tetradecanol],Renilla luciferase signal,concentration: 0.1 uM,0.93
same,Renilla luciferase signal,concentration: 1 uM,0.831
same,Renilla luciferase signal,concentration: 10 uM,0.94
same,Renilla luciferase signal,concentration: 100 uM,0.92
O=C(O)CC(O)(CC(=O)O)C(=O)O [Citric acid],Renilla luciferase signal,concentration: 0.1 uM,0.965
same,Renilla luciferase signal,concentration: 1 uM,0.981
same,Renilla luciferase signal,concentration: 10 uM,1.13
same,Renilla luciferase signal,concentration: 100 uM,1.46
CCN(CC)CCOc1ccc(C(=C(Cl)c2ccccc2)c2ccccc2)cc1.O=C(O)CC(O)(CC(=O)O)C(=O)O [Clomiphene citrate (1:1)],Renilla luciferase signal,concentration: 0.1 uM,0.837
same,Renilla luciferase signal,concentration: 1 uM,0.85
same,Renilla luciferase signal,concentration: 10 uM,0.818
same,Renilla luciferase signal,concentration: 100 uM,1.02
CO[C@@H]1COCC[C@@H]1[NH2+][C@@H]1CC[C@@](C(=O)N2CCc3ncc(C(F)(F)F)cc3C2)(C(C)C)C1.O=C([O-])CCC(=O)O,Renilla luciferase signal,concentration: 0.1 uM,0.901
same,Renilla luciferase signal,concentration: 1 uM,1.1
same,Renilla luciferase signal,concentration: 10 uM,0.9
same,Renilla luciferase signal,concentration: 100 uM,1.08
O=C(O)CCCCC(=O)O [Hexanedioic acid],Renilla luciferase signal,concentration: 0.1 uM,0.851
same,Renilla luciferase signal,concentration: 1 uM,0.762
same,Renilla luciferase signal,concentration: 10 uM,0.865
same,Renilla luciferase signal,concentration: 100 uM,1.08
O=C(O)CC(O)C(=O)O (stereo unspecified) [Malic acid],Renilla luciferase signal,concentration: 0.1 uM,1.33
same,Renilla luciferase signal,concentration: 1 uM,1.26
same,Renilla luciferase signal,concentration: 10 uM,1.32
same,Renilla luciferase signal,concentration: 100 uM,1.29
CCCCOC(=O)[C@@H](C)Oc1ccc(Oc2ccc(C(F)(F)F)cn2)cc1 [Fluazifop-P-butyl],Renilla luciferase signal,concentration: 0.01 uM,1.25
same,Renilla luciferase signal,concentration: 0.1 uM,1.18
same,Renilla luciferase signal,concentration: 1 uM,1.05
same,Renilla luciferase signal,concentration: 10 uM,1.22
same,Renilla luciferase signal,concentration: 100 uM,0.693
CCOC(=O)C(C)Oc1ccc(Oc2cnc3cc(Cl)ccc3n2)cc1 (stereo unspecified) [Quizalofop-ethyl],Renilla luciferase signal,concentration: 0.01 uM,1.1
same,Renilla luciferase signal,concentration: 0.1 uM,0.758
same,Renilla luciferase signal,concentration: 1 uM,0.993
same,Renilla luciferase signal,concentration: 10 uM,0.953
same,Renilla luciferase signal,concentration: 100 uM,1.88
O=C(CCCCCCCCc1cccnc1)N1CCC(C=C(c2ccccc2)c2ccccc2)CC1,Renilla luciferase signal,concentration: 0.1 uM,0.898
same,Renilla luciferase signal,concentration: 1 uM,0.875
same,Renilla luciferase signal,concentration: 10 uM,0.939
same,Renilla luciferase signal,concentration: 100 uM,0.0905
O=[N+]([O-])c1ccc(O)cc1 [4-Nitrophenol],Renilla luciferase signal,concentration: 0.1 uM,0.863
same,Renilla luciferase signal,concentration: 1 uM,0.956
same,Renilla luciferase signal,concentration: 10 uM,0.876
same,Renilla luciferase signal,concentration: 100 uM,0.736
CCc1ccc(O)c(C(C)(C)C)c1 [2-tert-Butyl-4-ethylphenol],Renilla luciferase signal,concentration: 0.1 uM,1.28
same,Renilla luciferase signal,concentration: 1 uM,1.07
same,Renilla luciferase signal,concentration: 10 uM,1.02
same,Renilla luciferase signal,concentration: 100 uM,1.22
CCCCCCCCOC(=O)c1cc(O)c(O)c(O)c1 [Octyl gallate],Renilla luciferase signal,concentration: 0.1 uM,0.909
same,Renilla luciferase signal,concentration: 1 uM,0.947
same,Renilla luciferase signal,concentration: 10 uM,0.814
same,Renilla luciferase signal,concentration: 100 uM,0.0786
CCCCC(CC)CO (stereo unspecified) [2-Ethyl-1-hexanol],Renilla luciferase signal,concentration: 0.1 uM,0.758
same,Renilla luciferase signal,concentration: 1 uM,0.775
same,Renilla luciferase signal,concentration: 10 uM,0.504
same,Renilla luciferase signal,concentration: 100 uM,1.25
O=C(N[C@@H](Cc1ccccc1)[C@@H](O)C(=O)N1C[C@@H](O)[C@@H](O)C1)c1cc2cc(Cl)ccc2[nH]1 [Ingliforib],Renilla luciferase signal,concentration: 0.1 uM,0.797
same,Renilla luciferase signal,concentration: 1 uM,0.711
same,Renilla luciferase signal,concentration: 10 uM,0.851
same,Renilla luciferase signal,concentration: 100 uM,0.148
Cn1cnc2c1c(=O)[nH]c(=O)n2C [Theobromine],Renilla luciferase signal,concentration: 0.1 uM,0.97
same,Renilla luciferase signal,concentration: 1 uM,0.856
same,Renilla luciferase signal,concentration: 10 uM,1.15
same,Renilla luciferase signal,concentration: 100 uM,1.22
Cc1ncc([C@@H](CCCCCCc2ccc3c(n2)NCCC3)CC(=O)O)cn1,Renilla luciferase signal,concentration: 0.1 uM,0.747
same,Renilla luciferase signal,concentration: 1 uM,0.794
same,Renilla luciferase signal,concentration: 10 uM,0.796
same,Renilla luciferase signal,concentration: 100 uM,0.82
O=C(O)Cc1cc(I)c(Oc2cc(I)c(O)c(I)c2)c(I)c1 [Tetrac],Renilla luciferase signal,concentration: 0.1 uM,1.07
same,Renilla luciferase signal,concentration: 1 uM,1.06
same,Renilla luciferase signal,concentration: 10 uM,1.11
same,Renilla luciferase signal,concentration: 100 uM,1.28
Cc1ccc(S(=O)(=O)NC(=O)NN2CCCCCC2)cc1 [Tolazamide],Renilla luciferase signal,concentration: 0.1 uM,0.729
same,Renilla luciferase signal,concentration: 1 uM,0.841
same,Renilla luciferase signal,concentration: 10 uM,0.872
same,Renilla luciferase signal,concentration: 100 uM,1.19
O=c1[nH]c2cc([N+](=O)[O-])c([N+](=O)[O-])cc2[nH]c1=O,Renilla luciferase signal,concentration: 0.01 uM,1.11
same,Renilla luciferase signal,concentration: 0.1 uM,1.01
same,Renilla luciferase signal,concentration: 1 uM,1.02
same,Renilla luciferase signal,concentration: 10 uM,1.09
same,Renilla luciferase signal,concentration: 100 uM,1.96
C=CCCCCCCCCCCCC [1-Tetradecene],Renilla luciferase signal,concentration: 0.1 uM,1.14
same,Renilla luciferase signal,concentration: 1 uM,1.17
same,Renilla luciferase signal,concentration: 10 uM,0.992
same,Renilla luciferase signal,concentration: 100 uM,1.23
"Cc1ccc(C)c(O)c1 [2,5-Dimethylphenol]",Renilla luciferase signal,concentration: 0.1 uM,1.01
same,Renilla luciferase signal,concentration: 1 uM,0.973
same,Renilla luciferase signal,concentration: 10 uM,1.14
same,Renilla luciferase signal,concentration: 100 uM,1.28
N=C(N)c1ccc(OCCCCCOc2ccc(C(=N)N)cc2)cc1.O=S(=O)(O)CCO.O=S(=O)(O)CCO [Pentamidine isethionate],Renilla luciferase signal,concentration: 0.1 uM,1.02
same,Renilla luciferase signal,concentration: 1 uM,2.37
same,Renilla luciferase signal,concentration: 10 uM,0.453
same,Renilla luciferase signal,concentration: 100 uM,0.0508
OCC(CO)(CO)CO [Pentaerythritol],Renilla luciferase signal,concentration: 0.1 uM,0.898
same,Renilla luciferase signal,concentration: 1 uM,1.02
same,Renilla luciferase signal,concentration: 10 uM,1.08
same,Renilla luciferase signal,concentration: 100 uM,2.01
"CC(C)CCCCCCOC(=O)C1CCCCC1C(=O)OCCCCCCC(C)C (stereo unspecified) [Diisononyl cyclohexane-1,2-dicarboxylate]",Renilla luciferase signal,concentration: 0.1 uM,0.946
same,Renilla luciferase signal,concentration: 1 uM,1.13
same,Renilla luciferase signal,concentration: 10 uM,1.06
same,Renilla luciferase signal,concentration: 100 uM,1.38
O=c1ccn(C2OC(COP(=O)(O)OP(=O)(O)OP(=O)(O)O)C(O)C2O)c(=O)[nH]1 (stereo unspecified),Renilla luciferase signal,concentration: 0.01 uM,0.681
same,Renilla luciferase signal,concentration: 0.1 uM,0.813
same,Renilla luciferase signal,concentration: 1 uM,0.949
same,Renilla luciferase signal,concentration: 10 uM,0.922
same,Renilla luciferase signal,concentration: 100 uM,2.08
Cc1ccc(N)cc1O [5-Amino-2-methylphenol],Renilla luciferase signal,concentration: 0.1 uM,1
same,Renilla luciferase signal,concentration: 1 uM,1.22
same,Renilla luciferase signal,concentration: 10 uM,1.28
same,Renilla luciferase signal,concentration: 100 uM,1.78
CCCN(CCC)C(=O)SCC,Renilla luciferase signal,concentration: 0.01 uM,0.911
same,Renilla luciferase signal,concentration: 0.1 uM,0.898
same,Renilla luciferase signal,concentration: 1 uM,1.09
same,Renilla luciferase signal,concentration: 10 uM,0.918
same,Renilla luciferase signal,concentration: 100 uM,2.92
c1ccc2cc3ccccc3cc2c1 [Anthracene],Renilla luciferase signal,concentration: 0.1 uM,1.34
same,Renilla luciferase signal,concentration: 1 uM,1.26
same,Renilla luciferase signal,concentration: 10 uM,0.952
same,Renilla luciferase signal,concentration: 100 uM,0.992
Cn1cnc([N+](=O)[O-])c1Sc1ncnc2nc[nH]c12 [Azathioprine],Renilla luciferase signal,concentration: 0.1 uM,0.939
same,Renilla luciferase signal,concentration: 1 uM,0.983
same,Renilla luciferase signal,concentration: 10 uM,0.605
same,Renilla luciferase signal,concentration: 100 uM,0.0481
NC(=O)N(O)[C@@H]1C=C[C@H](Oc2cccc(Oc3ccc(F)cc3)c2)C1,Renilla luciferase signal,concentration: 0.1 uM,1.08
same,Renilla luciferase signal,concentration: 1 uM,0.968
same,Renilla luciferase signal,concentration: 10 uM,1.14
same,Renilla luciferase signal,concentration: 100 uM,0.801
CCOC(=O)CCC(=O)OCC [Diethyl butanedioate],Renilla luciferase signal,concentration: 0.1 uM,0.922
same,Renilla luciferase signal,concentration: 1 uM,0.965
same,Renilla luciferase signal,concentration: 10 uM,0.973
same,Renilla luciferase signal,concentration: 100 uM,1.25
Fc1ccccc1[C@@H](F)CO[C@H]1CC[C@H](Nc2[nH]cnc3nncc2-3)CC1,Renilla luciferase signal,concentration: 0.1 uM,1.06
same,Renilla luciferase signal,concentration: 1 uM,1.09
same,Renilla luciferase signal,concentration: 10 uM,0.996
same,Renilla luciferase signal,concentration: 100 uM,0.148
O=C(Nc1ccc(Cl)cc1)Nc1ccc(Cl)c(Cl)c1 [Triclocarban],Renilla luciferase signal,concentration: 0.1 uM,1
same,Renilla luciferase signal,concentration: 1 uM,0.895
same,Renilla luciferase signal,concentration: 10 uM,0.408
same,Renilla luciferase signal,concentration: 100 uM,0.021
CCSC(=O)N(CC(C)C)CC(C)C [Butylate],Renilla luciferase signal,concentration: 0.01 uM,1.09
same,Renilla luciferase signal,concentration: 0.1 uM,1.15
same,Renilla luciferase signal,concentration: 1 uM,1.07
same,Renilla luciferase signal,concentration: 10 uM,1.09
same,Renilla luciferase signal,concentration: 100 uM,1.59
O=C(O)c1cccc(C[C@@H]2COc3ccc(OCc4nc5cc(F)ccc5s4)cc3[C@@H]2O)c1,Renilla luciferase signal,concentration: 0.1 uM,1.04
same,Renilla luciferase signal,concentration: 1 uM,1.05
same,Renilla luciferase signal,concentration: 10 uM,1.17
same,Renilla luciferase signal,concentration: 100 uM,0.94
CCCCCCc1ccc(O)cc1O [4-Hexylresorcinol],Renilla luciferase signal,concentration: 0.1 uM,0.881
same,Renilla luciferase signal,concentration: 1 uM,1.04
same,Renilla luciferase signal,concentration: 10 uM,0.888
same,Renilla luciferase signal,concentration: 100 uM,0.0332
CCOc1cccc(-n2cc(C(=O)N3CCN(c4cc(C(=O)[O-])c5ccccc5c4)CC3)nc2-c2ccc(C)cc2)c1.[Na+],Renilla luciferase signal,concentration: 0.1 uM,0.869
same,Renilla luciferase signal,concentration: 1 uM,0.966
same,Renilla luciferase signal,concentration: 10 uM,0.903
same,Renilla luciferase signal,concentration: 100 uM,0.0785
OC[C@H]1O[C@@H]2O[C@H]3[C@H](O)[C@@H](O)[C@@H](O[C@H]4[C@H](O)[C@@H](O)[C@@H](O[C@H]5[C@H](O)[C@@H](O)[C@@H](O[C@H]6[C@H](O)[C@@H](O)[C@@H](O[C@H]7[C@H](O)[C@@H](O)[C@@H](O[C@H]1[C@H](O)[C@H]2O)O[C@@H]7CO)O[C@@H]6CO)O[C@@H]5CO)O[C@@H]4CO)O[C@@H]3CO [alpha-Cyclodextrin],Renilla luciferase signal,concentration: 0.1 uM,1.12
same,Renilla luciferase signal,concentration: 1 uM,1.05
same,Renilla luciferase signal,concentration: 10 uM,1.05
same,Renilla luciferase signal,concentration: 100 uM,1.77

# Reference: the supplement of paper PMC9254222
